Test results: PubChem BioAssay AID602393 (Broad Institute, 2012)
The whole screen tested about 350,000 compounds, of which about 7,000 (2%) were called active. Only a selection was taken, and actives are over-represented in it overall. Unmarked numbers belong to inactive results. No stated cut-off is given here; in the data, active means activation above about 40%; inconclusive means no clear call, values can overlap the other calls; inactive means below that.

Test: Bmi1 luciferase reporter increase in mESCs, primary screen, esBAF inhibitor project, mouse ES cells, Bmi1 luciferase knock-in, single point (AID 602393);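 further: 0% = median of the plate's neutral control wells and 100% = double that signal; a rise in the Bmi1 reporter signal indicates esBAF inhibition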
Details: 24 h, at 12.5 µM, hits give high values, 100% = twice the neutral-well signal

Row | SMILES | reporter increase
1 | C[C@H](NC(=O)c1ccccc1)C(=O)OCC(=O)c1c[nH]c2ccccc12 | 4.74%
2 | CCC(=O)NC[C@H]1[C@@H](c2ccc(C3=CCCC3)cc2)[C@@H](CO)N1C(=O)C1CC1 | 0.745%
3 | CC1CCN(C(=O)COC(=O)c2cc(=O)[nH]c3ccccc23)CC1 | 60.1% (active)
4 | O=C(Cc1ccccc1)Nc1ccc(C(=O)Nc2ccccc2C(=O)O)cc1 | -1.37%
5 | CCCN(C)C[C@@H]1Oc2ncc(-c3cccc(C(=O)N(C)C)c3)cc2C(=O)N([C@H](C)CO)C[C@@H]1C | -6.02%
6 | O=C(Nc1ccc(OCCO)cc1)c1csc([C@H]2C[C@H](O)[C@@H](CO)O2)n1 | 0.832%
7 | Cc1ccc(C(=O)COC(=O)CCN2C(=O)C3C4CCC(C4)C3C2=O)cc1C (stereo unspecified) | 0.309%
8 | O=C(NCCN1CCCC1)[C@@H]1N[C@@H]2c3ccc(-c4ccccc4)c(=O)n3C[C@@H]2[C@H]1CO | -5.2%
9 | COc1ccccc1NC(=O)Nc1nc(CC(=O)Nc2ccccc2F)cs1 | 1.14%
10 | CCOc1cccc2cc(C(=O)OCC(=O)Nc3c(C)cccc3CC)c(=O)oc12 | 50.3% (active)
11 | CN1c2ccc(-c3cccc(F)c3)cc2[C@H]2[C@H](CCN2C(=O)C2CCCC2)[C@@H]1CO | 2.05%
12 | COc1ccccc1-c1cnc2c(c1)C(=O)N([C@H](C)CO)C[C@H](C)[C@@H](CN(C)C(=O)CC1CC1)O2 | -6.49%
13 | CN1C(=O)c2cc(NC(=O)c3ccccc3)ccc2OC[C@@H]2O[C@H](CC(=O)NCC3CC3)CC[C@@H]21 | 6.3%
14 | O=C(Nc1cccc(C(=O)O)c1)/C(=C\c1ccccc1)NC(=O)c1ccc(Br)o1 | -2.41%
15 | CO[C@@H]1CN(C)C(=O)c2cc(NC(=O)Nc3ccc(F)cc3)ccc2OC[C@@H](C)NC[C@@H]1C | -1.25%
16 | C[C@H]1CN([C@@H](C)CO)C(=O)Cc2cc(NC(=O)Nc3ccc(F)cc3)ccc2O[C@H]1CN(C)S(=O)(=O)c1ccc(F)cc1 | 1.01%
17 | COc1ccccc1-c1ccc2c(c1)[C@H]1[C@H](CCN1S(=O)(=O)c1ccccc1)[C@@H](CO)N2 | -9.94%
18 | Clc1ccccc1SCc1nc2ccccc2[nH]1 | 53% (active)
19 | COc1ccc(NC(=O)Nc2ccc3c(c2)[C@H]2C[C@H](CC(=O)NC4CCCC4)O[C@H](CO)[C@H]2O3)cc1 | 2.4%
20 | Cc1ccccc1S(=O)(=O)NCC[C@@H]1CC[C@@H](NS(=O)(=O)c2ccccc2C)[C@@H](CO)O1 | 2.87%
21 | COc1cccc(C(=O)Nc2cccnc2)c1OC | 0.381%
22 | O=C(OCC(=O)N1CCCCCC1)c1cccc(Cl)c1Cl | 46.9% (active)
23 | O=C(OCCN1C(=O)c2ccccc2C1=O)Oc1ccccc1 | -11.2%
24 | Cc1ccc(Cc2c(-c3ccccc3)nc3ccc(Cl)cn23)cc1 | 21%
25 | CC(=O)Nc1ccc(/C=N/NC(=O)c2cccs2)cc1 | 48.3% (active)
26 | COc1cccc(C(=O)OCC(=O)c2[nH]c(C)c(C(C)=O)c2C)c1 | 8.69%

Row | SMILES | reporter increase
27 | COc1cccc(S(=O)(=O)N(C)C[C@@H]2Oc3cc(C4=CCCCC4)ccc3S(=O)(=O)N([C@H](C)CO)C[C@H]2C)c1 | -4.77%
28 | Oc1ccc(-c2cccc(-c3ccc(O)cc3)c2)cc1 | 57.6% (active)
29 | CO[C@H]1CC[C@@H]2CCOc3c(C#N)cccc3C(=O)N(C)C[C@@H](OC)[C@H](C)C(=O)N(C)C[C@H]1O2 | 3.07%
30 | O=S(=O)(Nc1ncnc2sccc12)c1cccc(F)c1 | -8.41%
31 | CO[C@@H]1CN(C)C(=O)c2cc(NC(=O)C3CCOCC3)ccc2OC[C@H](C)N(C)C[C@H]1C | -1.27%
32 | Cc1noc(C)c1S(=O)(=O)Nc1ccc2c(c1)C(=O)N([C@H](C)CO)C[C@@H](C)[C@@H](CN(C)C(=O)C1CCCCC1)OCCCC[C@@H](C)O2 | 5.24%
33 | CCCNC(=O)N1[C@H](C#N)[C@@H](c2ccccc2)[C@H]1CO | -3.13%
34 | CCC(=O)N1C[C@H](C)[C@H](OC)CN(C)C(=O)c2ccc(NC(=O)c3cnccn3)cc2OC[C@@H]1C | -10.3%
35 | O=C(NCCNc1ccc([N+](=O)[O-])cc1Cl)c1ccccc1F | 7.96%
36 | CO[C@@H]1CC[C@H]2CCN(C)C(=O)C[C@@H](c3ccccc3)CN(C)C(=O)c3cc(C#N)ccc3OC[C@@H]1O2 | 3.4%
37 | COc1ccc(NC(=O)Nc2ccc3nsnc3c2)cc1 | 100% (active)
38 | O=C(NCCC1CCCCN1S(=O)(=O)c1ccccc1)C(=O)NCC1CCCO1 (stereo unspecified) | -3.85%
39 | CCOC(=O)c1c(-c2ccc(-c3ccccc3)cc2)csc1NC(=O)CCC(=O)O | -6.99%
40 | O=C(Cc1ccccn1)NCC[C@H]1CC[C@H](NS(=O)(=O)c2ccccc2)[C@@H](CO)O1 | -4.76%
41 | C[C@H](CO)N1C[C@H](C)[C@@H](CN(C)CC2CCCCC2)Oc2ccc(NS(=O)(=O)c3cccs3)cc2CC1=O | -1.82%
42 | O=C(CNC(=O)c1cc2c(s1)CCC2)Nc1ccccc1Br | 30.7%
43 | COc1ccc(/C=N/Nc2nc3ccccc3o2)cc1OC | 45.9% (active)
44 | O=C(Nc1ccc(Sc2ccc(Br)cc2)cc1)c1ccco1 | 30.7%
45 | CCN1CCN(C(=O)CSc2ccc(C)cc2)CC1 | 31%
46 | CC(OC(=O)c1cc2ccccc2[nH]1)C(=O)N(C)c1ccccc1 (stereo unspecified) | 7.66%
47 | C[C@@H]1CN([C@H](C)CO)S(=O)(=O)c2ccc(C3=CCCC3)cc2O[C@H]1CN(C)C(=O)CC1CC1 | -4.31%
48 | COc1cccc(C(=O)NCCSc2ccc(Br)cc2)c1 | -4.36%
49 | CO[C@H]1CN(C)C(=O)c2cc(NS(=O)(=O)c3ccccc3C)ccc2OC[C@@H](C)NC[C@@H]1C | 1.69%
50 | COc1cccc(C(=O)Nc2nnc(S(=O)(=O)N3CCOCC3)s2)c1 | 1.13%
51 | C[C@@H]1CN([C@@H](C)CO)C(=O)c2cc(NC(=O)Nc3ccc4c(c3)OCO4)ccc2O[C@@H](C)CCCCO[C@@H]1CN(C)C(=O)Nc1ccc2c(c1)OCO2 | 64.3% (active)
52 | CN(C)c1ccc(CSc2ccccc2)cc1 | 75.8% (active)

Row | SMILES | reporter increase
53 | O=C(/C(=C/c1cccc(Cl)c1)c1nc2ccccc2[nH]1)c1ccccc1 | 98.1% (active)
54 | O=C(Nc1ccccc1)N1CCN(Cc2ccccc2)CC1 | 40.2% (active)
55 | CCCNC(=O)NC[C@H]1[C@H](c2ccc(C3=CCCCC3)cc2)[C@H](CO)N1C(C)=O | -2.67%
56 | N#C[C@H]1[C@@H](c2ccc(-c3ccccc3F)cc2)[C@H](CO)N1C(=O)c1ccccn1 | -5.75%
57 | O=C(C[C@@H]1C[C@@H]2c3cc(NC(=O)C4CCOCC4)ccc3O[C@@H]2[C@@H](CO)O1)NC1CCCCC1 | 5.22%
58 | Cc1ccc(S(=O)(=O)N2C[C@H](O)COC[C@@H]3O[C@@H](CC(=O)NCC4CCCCC4)CC[C@H]32)cc1 | -0.379%
59 | COc1ccc(C2=NN(C(=O)CSc3nnnn3C)C(c3ccco3)C2)cc1 (stereo unspecified) | 18%
60 | C[C@@H]1CN([C@@H](C)CO)C(=O)c2cc(-c3cccnc3)cnc2O[C@H]1CN(C)Cc1ccc(-c2ccccc2)cc1 | -1.47%
61 | O=C(c1cc(-c2cccc(O)c2)on1)N1CCc2ccccc2C1 | 10.2%
62 | CCCNC(=O)N1[C@H](CO)[C@H]2c3ccccc3N(C(=O)Nc3cccc(Cl)c3)C[C@H]21 | -0.3%
63 | CCOc1ccc(Nc2oc(Cc3ccccc3)nc2C#N)cc1 | 52% (active)
64 | CCOc1ncccc1C(=O)OCC(=O)c1c[nH]c2ccccc12 | 5.19%
65 | CCCNC(=O)[C@@H]1[C@@H](CO)[C@@H]2Cn3c(ccc(C4=CCCCC4)c3=O)[C@H]1N2CCC | 2.73%
66 | COc1ccc(-c2nnc(NC(=O)CS(=O)(=O)c3ccc(Cl)cc3)o2)c(OC)c1 | -8.93%
67 | COc1ccccc1-c1cn(CC[C@H]2CC[C@H](NC(=O)C3CCOCC3)[C@@H](CO)O2)nn1 | 0.605%
68 | CCCNC(=O)Nc1ccc2c(c1)C(=O)N(C)C[C@H](OC)[C@H](C)CN(Cc1cccnc1)[C@@H](C)CO2 | -1.39%
69 | CCn1nc(C)c(/C=N/NC(=O)Cc2ccc(Cl)cc2)c1C | 64.3% (active)
70 | O=C(C[C@@H]1C[C@H]2c3cc(NS(=O)(=O)c4ccc(F)cc4)ccc3O[C@H]2[C@@H](CO)O1)NCc1ccccc1F | 12.4%
71 | O=C(CN1CCCCCC1)Nc1ccc(Br)cc1[N+](=O)[O-] | -0.566%
72 | Cc1ccc(NC(=O)c2ccco2)cc1 | 58.7% (active)
73 | CCc1c(C)nc2cc(C)[nH]n2c1=O | -4.73%
74 | Cc1ccc(OCC(=O)Nc2ccc(N3CCN(C(=O)c4ccco4)CC3)cc2)c(C)c1 | 0.555%
75 | Cc1ccn(CCC(=O)N2c3ccccc3CC2C)n1 (stereo unspecified) | 0.95%
76 | Cc1ccccc1S(=O)(=O)NCC[C@@H]1CC[C@H](NC(=O)C2CC2)[C@@H](CO)O1 | -5.25%
